# Laboratory results reported in PMC7862700, “An all-to-all approach to the identification of sequence-specific readers for epigenetic DNA modifications on cytosine”.
# Legend:
# Test in all cases: DAPPL (digital affinity profiling via proximity ligation, sequencing); 10 mM Tris-HCl pH 7.5, 50 mM NaCl, 1 mM DTT, 4% glycerol, room temperature, 30 min; GST-TFs on glutathione beads, 16-mer random dsDNA library, 0.1% formaldehyde crosslink after washing; high values mean tight binding
# FLI1 = target: T1, FLI1 (Homo sapiens, UniProt Q01543 1-452); conditions: protein: recombinant; tags: N-terminal GST; dsDNA, one strand shown
# T1 sequence: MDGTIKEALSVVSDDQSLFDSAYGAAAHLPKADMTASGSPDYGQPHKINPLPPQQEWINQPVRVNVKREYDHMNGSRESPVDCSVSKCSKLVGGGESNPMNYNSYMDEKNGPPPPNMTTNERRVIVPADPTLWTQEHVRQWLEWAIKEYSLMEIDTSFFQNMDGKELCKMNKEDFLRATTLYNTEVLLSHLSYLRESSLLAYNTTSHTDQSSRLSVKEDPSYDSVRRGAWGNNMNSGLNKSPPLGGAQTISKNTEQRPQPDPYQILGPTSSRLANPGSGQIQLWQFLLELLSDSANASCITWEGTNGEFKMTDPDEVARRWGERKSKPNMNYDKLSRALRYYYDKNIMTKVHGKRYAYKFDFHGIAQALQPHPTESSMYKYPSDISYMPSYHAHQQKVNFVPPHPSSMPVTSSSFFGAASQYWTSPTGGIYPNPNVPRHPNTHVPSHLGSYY
# In short: (§1)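 Beads coated with glutathione captured GST-fused human transcription factors that had been expressed in yeast, and the factors were then given DNA barcodes and pooled with a tag-only sample. The pools were incubated with 200 nmole of a random double-stranded 16-mer DNA library in Tris/NaCl/DTT/glycerol buffer for 30 min at room temperature, washed, crosslinked with 0.1% formaldehyde and proximity-ligated with BsaI/T4 ligase at 37 °C for 1 h. PCR amplification and Illumina NextSeq500 sequencing came last. Binding signal is each hexamer's read frequency for a factor divided by its frequency for the tag-only sample.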
# ELK1 = target: T2, ELK1 (Homo sapiens, UniProt P19419 1-428); conditions: protein: recombinant; tags: N-terminal GST; dsDNA, one strand shown
# T2 sequence: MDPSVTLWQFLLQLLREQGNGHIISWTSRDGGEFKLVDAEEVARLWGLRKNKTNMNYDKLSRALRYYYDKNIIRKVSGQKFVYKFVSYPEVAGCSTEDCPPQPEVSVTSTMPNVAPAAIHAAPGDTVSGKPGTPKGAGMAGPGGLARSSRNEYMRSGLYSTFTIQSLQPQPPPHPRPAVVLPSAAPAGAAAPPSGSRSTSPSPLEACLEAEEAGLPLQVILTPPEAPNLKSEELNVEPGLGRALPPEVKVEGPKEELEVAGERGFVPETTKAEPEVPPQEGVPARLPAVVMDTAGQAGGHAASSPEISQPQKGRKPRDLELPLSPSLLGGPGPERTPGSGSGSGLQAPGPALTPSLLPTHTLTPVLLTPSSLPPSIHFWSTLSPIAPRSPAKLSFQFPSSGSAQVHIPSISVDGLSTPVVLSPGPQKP
# In short: as §1
# GABPA = target: T3, GABPA (Homo sapiens, UniProt Q06546 1-454); conditions: protein: recombinant; tags: N-terminal GST; dsDNA, one strand shown
# T3 sequence: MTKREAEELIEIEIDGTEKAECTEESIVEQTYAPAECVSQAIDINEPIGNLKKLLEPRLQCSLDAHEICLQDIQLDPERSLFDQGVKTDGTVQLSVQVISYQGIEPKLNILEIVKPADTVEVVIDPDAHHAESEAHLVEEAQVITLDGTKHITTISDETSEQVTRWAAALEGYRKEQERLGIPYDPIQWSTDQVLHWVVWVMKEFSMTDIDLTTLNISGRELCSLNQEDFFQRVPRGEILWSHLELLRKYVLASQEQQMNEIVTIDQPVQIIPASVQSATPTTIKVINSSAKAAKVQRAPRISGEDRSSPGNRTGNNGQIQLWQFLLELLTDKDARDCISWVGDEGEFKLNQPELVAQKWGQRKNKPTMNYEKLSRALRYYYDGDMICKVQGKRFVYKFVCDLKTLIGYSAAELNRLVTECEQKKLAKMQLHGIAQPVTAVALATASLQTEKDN
# In short: as §1
# ERG = target: T4, ERG (Homo sapiens, UniProt P11308 1-479); conditions: protein: recombinant; tags: N-terminal GST; dsDNA, one strand shown
# T4 sequence: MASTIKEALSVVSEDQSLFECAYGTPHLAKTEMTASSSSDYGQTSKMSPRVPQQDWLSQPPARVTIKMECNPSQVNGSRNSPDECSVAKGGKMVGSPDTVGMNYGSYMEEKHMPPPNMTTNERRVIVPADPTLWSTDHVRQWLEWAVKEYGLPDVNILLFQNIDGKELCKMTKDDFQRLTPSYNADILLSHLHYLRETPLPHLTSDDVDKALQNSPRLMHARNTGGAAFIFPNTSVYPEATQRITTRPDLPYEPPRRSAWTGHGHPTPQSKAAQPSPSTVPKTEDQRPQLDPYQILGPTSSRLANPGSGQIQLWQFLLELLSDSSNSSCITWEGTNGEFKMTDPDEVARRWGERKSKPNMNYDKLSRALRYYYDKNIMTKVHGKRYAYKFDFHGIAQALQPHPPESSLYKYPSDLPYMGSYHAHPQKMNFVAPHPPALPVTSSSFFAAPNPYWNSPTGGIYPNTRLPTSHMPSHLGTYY
# In short: as §1
# ELF1 = ELF1 (Homo sapiens, UniProt P32519 1-619); conditions: protein: recombinant; tags: N-terminal GST; dsDNA, one strand shown
# ELF1, sequence (P32519 whole entry): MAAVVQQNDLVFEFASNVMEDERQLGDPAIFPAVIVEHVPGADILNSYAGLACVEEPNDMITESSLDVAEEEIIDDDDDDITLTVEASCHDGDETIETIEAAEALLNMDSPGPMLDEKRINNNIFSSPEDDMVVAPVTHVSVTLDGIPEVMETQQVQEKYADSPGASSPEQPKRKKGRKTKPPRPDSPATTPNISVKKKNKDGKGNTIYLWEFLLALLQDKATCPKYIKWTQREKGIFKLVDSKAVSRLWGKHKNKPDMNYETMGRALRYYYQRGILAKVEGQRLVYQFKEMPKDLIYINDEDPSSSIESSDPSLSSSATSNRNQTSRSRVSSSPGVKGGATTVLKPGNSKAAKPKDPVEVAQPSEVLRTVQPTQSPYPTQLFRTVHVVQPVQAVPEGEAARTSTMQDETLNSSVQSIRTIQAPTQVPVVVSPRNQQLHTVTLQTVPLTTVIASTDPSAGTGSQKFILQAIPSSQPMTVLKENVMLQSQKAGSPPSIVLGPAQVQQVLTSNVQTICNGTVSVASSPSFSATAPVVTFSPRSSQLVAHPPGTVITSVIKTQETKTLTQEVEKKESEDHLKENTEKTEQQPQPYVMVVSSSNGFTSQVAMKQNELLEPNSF
# In short: as §1
# EHF = target: T5, EHF (Homo sapiens, UniProt Q9NZC4 1-300); conditions: protein: recombinant; tags: N-terminal GST; dsDNA, one strand shown
# T5 sequence: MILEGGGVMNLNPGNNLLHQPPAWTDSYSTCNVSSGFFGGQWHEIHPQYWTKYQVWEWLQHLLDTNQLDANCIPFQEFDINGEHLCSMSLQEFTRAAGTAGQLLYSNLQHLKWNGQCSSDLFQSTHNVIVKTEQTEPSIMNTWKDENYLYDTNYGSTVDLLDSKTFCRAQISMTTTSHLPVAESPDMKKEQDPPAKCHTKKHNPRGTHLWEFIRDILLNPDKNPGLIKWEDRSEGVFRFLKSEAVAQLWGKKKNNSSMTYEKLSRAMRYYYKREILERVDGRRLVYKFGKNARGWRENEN
# In short: as §1
# SPI1 = SPI1 (Homo sapiens, UniProt P17947 1-270); conditions: protein: recombinant; tags: N-terminal GST; dsDNA, one strand shown
# In short: as §1
# SPIB = SPIB (Homo sapiens, UniProt Q01892 1-262); conditions: protein: recombinant; tags: N-terminal GST; dsDNA, one strand shown
# SPIB, sequence (Q01892 whole entry): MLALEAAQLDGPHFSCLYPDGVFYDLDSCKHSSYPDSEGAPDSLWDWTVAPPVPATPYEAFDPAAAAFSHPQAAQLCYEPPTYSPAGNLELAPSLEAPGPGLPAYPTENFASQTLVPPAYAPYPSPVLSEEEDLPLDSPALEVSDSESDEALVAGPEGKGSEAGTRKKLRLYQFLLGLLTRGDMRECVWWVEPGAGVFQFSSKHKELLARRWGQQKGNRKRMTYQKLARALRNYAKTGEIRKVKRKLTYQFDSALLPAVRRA
# In short: as §1
# ELK3 = target: T6, ELK3 (Homo sapiens, UniProt P41970 1-407); conditions: protein: recombinant; tags: N-terminal GST; dsDNA, one strand shown
# T6 sequence: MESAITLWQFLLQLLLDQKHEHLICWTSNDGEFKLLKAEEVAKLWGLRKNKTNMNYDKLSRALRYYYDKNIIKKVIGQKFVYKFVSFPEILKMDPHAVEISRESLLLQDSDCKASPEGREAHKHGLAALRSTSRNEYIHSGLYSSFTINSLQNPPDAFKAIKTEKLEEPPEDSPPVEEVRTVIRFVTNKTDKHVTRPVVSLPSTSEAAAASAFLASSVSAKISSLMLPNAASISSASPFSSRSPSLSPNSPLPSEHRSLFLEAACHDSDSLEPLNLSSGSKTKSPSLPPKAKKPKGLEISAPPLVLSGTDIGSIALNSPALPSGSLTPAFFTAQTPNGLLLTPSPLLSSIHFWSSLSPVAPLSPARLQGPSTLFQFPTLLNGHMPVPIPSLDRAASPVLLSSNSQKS
# In short: as §1
# FEV = target: T7, FEV (Homo sapiens, UniProt Q99581 1-238); conditions: protein: recombinant; tags: N-terminal GST; dsDNA, one strand shown
# T7 sequence: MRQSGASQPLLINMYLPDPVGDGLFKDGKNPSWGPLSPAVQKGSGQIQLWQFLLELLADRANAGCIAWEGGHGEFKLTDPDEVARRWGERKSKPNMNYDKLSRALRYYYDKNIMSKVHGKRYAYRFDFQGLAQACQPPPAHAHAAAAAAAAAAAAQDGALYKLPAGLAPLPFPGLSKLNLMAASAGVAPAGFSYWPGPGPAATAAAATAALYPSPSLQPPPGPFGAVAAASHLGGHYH
# In short: as §1
# ETV5 = ETV5 (Homo sapiens, UniProt P41161 1-510); conditions: protein: recombinant; tags: N-terminal GST; dsDNA, one strand shown
# ETV5, sequence (P41161 whole entry): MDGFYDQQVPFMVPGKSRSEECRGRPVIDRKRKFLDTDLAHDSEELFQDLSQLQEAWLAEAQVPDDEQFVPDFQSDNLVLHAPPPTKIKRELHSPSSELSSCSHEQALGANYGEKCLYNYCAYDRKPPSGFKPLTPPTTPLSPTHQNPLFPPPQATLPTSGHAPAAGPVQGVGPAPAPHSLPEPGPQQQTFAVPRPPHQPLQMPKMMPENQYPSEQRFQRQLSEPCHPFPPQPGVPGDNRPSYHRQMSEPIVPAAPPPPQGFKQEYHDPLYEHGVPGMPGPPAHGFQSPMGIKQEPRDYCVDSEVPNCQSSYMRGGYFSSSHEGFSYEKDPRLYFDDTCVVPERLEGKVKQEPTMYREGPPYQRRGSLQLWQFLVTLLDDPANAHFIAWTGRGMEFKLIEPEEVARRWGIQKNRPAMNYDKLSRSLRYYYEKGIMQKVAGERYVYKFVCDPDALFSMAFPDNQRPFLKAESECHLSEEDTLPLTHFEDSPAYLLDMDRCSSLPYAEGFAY
# In short: as §1
# HSF1 = HSF1 (Homo sapiens, UniProt Q00613 1-529); conditions: protein: recombinant; tags: N-terminal GST; chain copies: 3; dsDNA, one strand shown
# HSF1, sequence (Q00613 whole entry): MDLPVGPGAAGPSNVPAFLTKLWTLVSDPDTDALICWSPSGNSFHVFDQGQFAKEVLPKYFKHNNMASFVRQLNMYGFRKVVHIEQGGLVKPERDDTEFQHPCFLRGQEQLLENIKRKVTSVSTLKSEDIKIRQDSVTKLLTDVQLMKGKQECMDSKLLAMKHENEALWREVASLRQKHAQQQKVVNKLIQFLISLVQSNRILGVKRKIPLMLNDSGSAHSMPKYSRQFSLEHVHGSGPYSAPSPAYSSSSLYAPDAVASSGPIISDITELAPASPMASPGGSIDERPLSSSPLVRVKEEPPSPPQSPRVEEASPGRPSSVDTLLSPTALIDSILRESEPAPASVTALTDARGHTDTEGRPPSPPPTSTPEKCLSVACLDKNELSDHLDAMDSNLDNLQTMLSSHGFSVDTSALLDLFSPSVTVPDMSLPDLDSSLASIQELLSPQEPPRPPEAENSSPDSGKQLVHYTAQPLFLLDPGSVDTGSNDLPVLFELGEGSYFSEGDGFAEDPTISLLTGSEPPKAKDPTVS
# In short: as §1
# SPIC = target: T8, SPIC (Homo sapiens, UniProt Q8N5J4 1-248); conditions: protein: recombinant; tags: N-terminal GST; dsDNA, one strand shown
# T8 sequence: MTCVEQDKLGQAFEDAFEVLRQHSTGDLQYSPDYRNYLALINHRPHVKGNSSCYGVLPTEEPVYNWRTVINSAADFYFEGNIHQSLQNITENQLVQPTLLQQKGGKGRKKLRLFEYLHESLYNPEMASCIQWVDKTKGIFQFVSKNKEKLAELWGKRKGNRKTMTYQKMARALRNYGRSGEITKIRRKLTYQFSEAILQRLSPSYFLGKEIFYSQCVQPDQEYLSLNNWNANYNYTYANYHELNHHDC
# In short: as §1
# ELF4 = ELF4 (Homo sapiens, UniProt Q99607 1-663); conditions: protein: recombinant; tags: N-terminal GST; dsDNA, one strand shown
# ELF4, sequence (Q99607 whole entry): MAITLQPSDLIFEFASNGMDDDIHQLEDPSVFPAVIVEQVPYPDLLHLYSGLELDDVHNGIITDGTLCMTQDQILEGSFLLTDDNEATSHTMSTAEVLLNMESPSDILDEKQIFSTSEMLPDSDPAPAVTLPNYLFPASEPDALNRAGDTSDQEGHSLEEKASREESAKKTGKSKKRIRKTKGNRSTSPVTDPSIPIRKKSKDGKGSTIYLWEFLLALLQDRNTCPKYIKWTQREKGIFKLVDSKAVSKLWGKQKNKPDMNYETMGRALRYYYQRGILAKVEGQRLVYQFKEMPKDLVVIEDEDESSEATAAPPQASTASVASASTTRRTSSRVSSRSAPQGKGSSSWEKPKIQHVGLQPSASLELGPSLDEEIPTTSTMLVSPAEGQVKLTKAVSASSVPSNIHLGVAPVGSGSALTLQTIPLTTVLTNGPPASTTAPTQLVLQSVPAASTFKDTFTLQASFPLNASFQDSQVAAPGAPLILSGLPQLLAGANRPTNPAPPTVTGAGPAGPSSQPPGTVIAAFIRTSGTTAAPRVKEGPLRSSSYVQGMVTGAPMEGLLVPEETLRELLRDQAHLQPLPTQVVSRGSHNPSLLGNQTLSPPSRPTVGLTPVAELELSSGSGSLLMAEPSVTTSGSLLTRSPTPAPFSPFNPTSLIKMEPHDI
# In short: as §1
# ELK4 = target: T9, ELK4 (Homo sapiens, UniProt P28324-2 1-405); conditions: protein: recombinant; tags: N-terminal GST; dsDNA, one strand shown
# T9 sequence: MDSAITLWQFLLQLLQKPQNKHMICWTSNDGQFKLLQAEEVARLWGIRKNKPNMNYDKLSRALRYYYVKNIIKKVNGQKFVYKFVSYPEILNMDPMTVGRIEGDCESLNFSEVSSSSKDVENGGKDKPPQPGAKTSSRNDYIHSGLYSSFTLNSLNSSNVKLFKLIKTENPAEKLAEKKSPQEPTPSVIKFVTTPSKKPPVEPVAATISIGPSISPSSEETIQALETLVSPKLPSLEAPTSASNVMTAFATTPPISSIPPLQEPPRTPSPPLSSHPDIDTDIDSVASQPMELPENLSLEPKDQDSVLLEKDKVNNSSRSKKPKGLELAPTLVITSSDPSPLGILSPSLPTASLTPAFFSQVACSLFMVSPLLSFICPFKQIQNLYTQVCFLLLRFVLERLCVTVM
# In short: as §1
# ETV2 = target: T10, ETV2 (Homo sapiens, UniProt O00321 1-342); conditions: protein: recombinant; tags: N-terminal GST; dsDNA, one strand shown
# T10 sequence: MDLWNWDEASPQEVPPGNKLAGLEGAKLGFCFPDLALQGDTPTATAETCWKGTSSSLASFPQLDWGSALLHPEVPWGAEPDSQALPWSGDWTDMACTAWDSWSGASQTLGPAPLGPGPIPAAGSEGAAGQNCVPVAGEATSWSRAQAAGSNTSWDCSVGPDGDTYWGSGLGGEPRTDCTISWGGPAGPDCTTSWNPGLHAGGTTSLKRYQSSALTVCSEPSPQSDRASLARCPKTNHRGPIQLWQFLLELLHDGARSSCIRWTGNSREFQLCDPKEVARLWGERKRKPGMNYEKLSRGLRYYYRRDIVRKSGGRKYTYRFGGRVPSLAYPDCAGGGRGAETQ
# In short: as §1
# ELF3 = target: T11, ELF3 (Homo sapiens, UniProt P78545 1-371); conditions: protein: recombinant; tags: N-terminal GST; dsDNA, one strand shown
# T11 sequence: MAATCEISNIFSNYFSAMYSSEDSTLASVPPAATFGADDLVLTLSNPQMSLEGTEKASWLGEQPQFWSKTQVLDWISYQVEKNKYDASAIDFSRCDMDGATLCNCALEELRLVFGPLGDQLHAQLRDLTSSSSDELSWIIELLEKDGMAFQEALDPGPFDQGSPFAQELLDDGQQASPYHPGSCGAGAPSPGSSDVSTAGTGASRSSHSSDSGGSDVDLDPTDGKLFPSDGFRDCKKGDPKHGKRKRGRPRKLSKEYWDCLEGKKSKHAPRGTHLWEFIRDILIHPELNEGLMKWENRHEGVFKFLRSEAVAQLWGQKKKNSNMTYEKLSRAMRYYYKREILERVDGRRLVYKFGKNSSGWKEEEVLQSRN
# In short: as §1
# CRX = CRX (Homo sapiens, UniProt O43186 1-299); conditions: protein: recombinant; tags: N-terminal GST; dsDNA, one strand shown
# CRX, sequence (O43186 whole entry): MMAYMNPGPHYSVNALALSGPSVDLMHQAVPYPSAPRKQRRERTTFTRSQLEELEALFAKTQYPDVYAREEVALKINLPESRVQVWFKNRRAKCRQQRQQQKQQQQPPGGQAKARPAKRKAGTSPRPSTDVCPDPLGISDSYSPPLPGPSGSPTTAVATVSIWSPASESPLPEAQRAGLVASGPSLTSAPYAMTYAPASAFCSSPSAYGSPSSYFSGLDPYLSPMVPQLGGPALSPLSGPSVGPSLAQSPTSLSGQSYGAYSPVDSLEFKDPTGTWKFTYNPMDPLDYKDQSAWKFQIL
# In short: as §1
# ETV1 = ETV1 (Homo sapiens, UniProt P50549 1-477); conditions: protein: recombinant; tags: N-terminal GST; dsDNA, one strand shown
# ETV1, sequence (P50549 whole entry): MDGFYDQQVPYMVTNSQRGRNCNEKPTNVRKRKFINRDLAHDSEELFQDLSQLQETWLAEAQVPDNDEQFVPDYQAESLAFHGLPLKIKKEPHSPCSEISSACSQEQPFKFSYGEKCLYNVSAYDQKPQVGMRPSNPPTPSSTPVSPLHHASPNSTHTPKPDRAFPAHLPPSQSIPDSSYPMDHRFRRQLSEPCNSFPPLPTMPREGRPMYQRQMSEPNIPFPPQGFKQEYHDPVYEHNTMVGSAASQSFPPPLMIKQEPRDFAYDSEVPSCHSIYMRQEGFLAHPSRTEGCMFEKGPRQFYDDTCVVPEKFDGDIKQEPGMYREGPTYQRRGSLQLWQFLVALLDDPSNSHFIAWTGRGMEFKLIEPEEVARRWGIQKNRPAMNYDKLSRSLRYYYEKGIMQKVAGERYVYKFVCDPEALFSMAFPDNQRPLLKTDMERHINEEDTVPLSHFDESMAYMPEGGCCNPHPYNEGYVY
# In short: as §1
sequence,measurement,setting,value
TTATGA,binding signal,FLI1,"1.15 fold enrichment (6-mer frequency, TF over GST control)"
same,binding signal,ELK1,"1.15 fold enrichment (6-mer frequency, TF over GST control)"
same,binding signal,GABPA,"1.22 fold enrichment (6-mer frequency, TF over GST control)"
same,binding signal,ERG,"1.08 fold enrichment (6-mer frequency, TF over GST control)"
same,binding signal,ELF1,"1.19 fold enrichment (6-mer frequency, TF over GST control)"
same,binding signal,EHF,"1.16 fold enrichment (6-mer frequency, TF over GST control)"
same,binding signal,SPI1,"1.15 fold enrichment (6-mer frequency, TF over GST control)"
same,binding signal,SPIB,"1.14 fold enrichment (6-mer frequency, TF over GST control)"
same,binding signal,ELK3,"1.22 fold enrichment (6-mer frequency, TF over GST control)"
same,binding signal,FEV,"1.07 fold enrichment (6-mer frequency, TF over GST control)"
same,binding signal,ETV5,"1.16 fold enrichment (6-mer frequency, TF over GST control)"
same,binding signal,HSF1,"1.45 fold enrichment (6-mer frequency, TF over GST control)"
same,binding signal,SPIC,"1.26 fold enrichment (6-mer frequency, TF over GST control)"
same,binding signal,ELF4,"1.05 fold enrichment (6-mer frequency, TF over GST control)"
same,binding signal,ELK4,"1.07 fold enrichment (6-mer frequency, TF over GST control)"
same,binding signal,ETV2,"1.09 fold enrichment (6-mer frequency, TF over GST control)"
same,binding signal,ELF3,"1.31 fold enrichment (6-mer frequency, TF over GST control)"
same,binding signal,CRX,"1.99 fold enrichment (6-mer frequency, TF over GST control)"
same,binding signal,ETV1,"1.17 fold enrichment (6-mer frequency, TF over GST control)"
